Assay results from PubChem BioAssay.
Active and inactive are the calls of the source.

Tests used:
[1] = tested on: Plasmodium falciparum Sir2 (PF13_0152, Sir2A); test: pfSir2 binders on small-molecule microarrays, primary screen, biochemical, small-molecule microarray, 635 nm fluorescence (AID 1098); details: small-molecule microarray binding, fluorescence 635 nm; higher = more signal;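 also: score merges spot fluorescence intensity with its signal-to-noise ratio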
[2] = small-molecule microarray binders of probe aDKK1, primary screen, biochemical, biotinylated probe, 635/667 nm fluorescence (AID 1099); details: higher = more signal;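 also: score merges 667nm spot fluorescence with signal to noise across triplicate slides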
[3] = small-molecule microarray binders of probe aCHRDL2, primary screen, biochemical, biotinylated probe, 635/667 nm fluorescence (AID 1100); details: higher = more signal
[4] = splicing luciferase reporter signal modulators, primary screen, spliceosome inhibition project, cell-based, HEK293, splice +/- reporter (AID 1101); details: luminescence, 24 h, higher = more signal, called active from +8 up or from −8 down;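 also: HEK293 cells carrying a splicing-competent luciferase reporter gene; test concentration not given here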
[5] = target: Fibroblast growth factor 10 (Homo sapiens) (UniProt O15520); test: FGF10 binders on small-molecule microarrays, primary screen, biochemical, small-molecule microarray, 635 nm fluorescence (AID 1102); details: FGF10 binding, fluorescence 635 nm, higher = more signal
Fibroblast growth factor 10 (Homo sapiens), sequence (O15520 whole entry, looked up): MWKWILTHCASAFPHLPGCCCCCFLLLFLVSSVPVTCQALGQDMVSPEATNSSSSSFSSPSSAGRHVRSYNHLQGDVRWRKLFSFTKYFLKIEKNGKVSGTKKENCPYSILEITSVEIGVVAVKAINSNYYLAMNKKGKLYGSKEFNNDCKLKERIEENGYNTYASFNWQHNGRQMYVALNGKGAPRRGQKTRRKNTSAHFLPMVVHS

[6] = tested on: glycogen synthase kinase-3 (GSK3A per assay name; protocol says GSK3B); test: GSK3 binders on small-molecule microarrays, primary screen, biochemical, small-molecule microarray, 635 nm fluorescence, GSK3A (AID 1103); details: small-molecule microarray binding, fluorescence 635 nm; higher = more signal; also: the record names both GSK3A and GSK3B
[7] = target: Epidermal growth factor receptor (Homo sapiens) (UniProt P00533); test: EGFR binders on small-molecule microarrays, primary screen, biochemical, small-molecule microarray, 635 nm fluorescence (AID 1104); details: EGFR binding, higher = more signal;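 also: score merges 667 nm emission intensity with spot signal to noise over triplicate slides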
Epidermal growth factor receptor (Homo sapiens), sequence (P00533 whole entry, looked up): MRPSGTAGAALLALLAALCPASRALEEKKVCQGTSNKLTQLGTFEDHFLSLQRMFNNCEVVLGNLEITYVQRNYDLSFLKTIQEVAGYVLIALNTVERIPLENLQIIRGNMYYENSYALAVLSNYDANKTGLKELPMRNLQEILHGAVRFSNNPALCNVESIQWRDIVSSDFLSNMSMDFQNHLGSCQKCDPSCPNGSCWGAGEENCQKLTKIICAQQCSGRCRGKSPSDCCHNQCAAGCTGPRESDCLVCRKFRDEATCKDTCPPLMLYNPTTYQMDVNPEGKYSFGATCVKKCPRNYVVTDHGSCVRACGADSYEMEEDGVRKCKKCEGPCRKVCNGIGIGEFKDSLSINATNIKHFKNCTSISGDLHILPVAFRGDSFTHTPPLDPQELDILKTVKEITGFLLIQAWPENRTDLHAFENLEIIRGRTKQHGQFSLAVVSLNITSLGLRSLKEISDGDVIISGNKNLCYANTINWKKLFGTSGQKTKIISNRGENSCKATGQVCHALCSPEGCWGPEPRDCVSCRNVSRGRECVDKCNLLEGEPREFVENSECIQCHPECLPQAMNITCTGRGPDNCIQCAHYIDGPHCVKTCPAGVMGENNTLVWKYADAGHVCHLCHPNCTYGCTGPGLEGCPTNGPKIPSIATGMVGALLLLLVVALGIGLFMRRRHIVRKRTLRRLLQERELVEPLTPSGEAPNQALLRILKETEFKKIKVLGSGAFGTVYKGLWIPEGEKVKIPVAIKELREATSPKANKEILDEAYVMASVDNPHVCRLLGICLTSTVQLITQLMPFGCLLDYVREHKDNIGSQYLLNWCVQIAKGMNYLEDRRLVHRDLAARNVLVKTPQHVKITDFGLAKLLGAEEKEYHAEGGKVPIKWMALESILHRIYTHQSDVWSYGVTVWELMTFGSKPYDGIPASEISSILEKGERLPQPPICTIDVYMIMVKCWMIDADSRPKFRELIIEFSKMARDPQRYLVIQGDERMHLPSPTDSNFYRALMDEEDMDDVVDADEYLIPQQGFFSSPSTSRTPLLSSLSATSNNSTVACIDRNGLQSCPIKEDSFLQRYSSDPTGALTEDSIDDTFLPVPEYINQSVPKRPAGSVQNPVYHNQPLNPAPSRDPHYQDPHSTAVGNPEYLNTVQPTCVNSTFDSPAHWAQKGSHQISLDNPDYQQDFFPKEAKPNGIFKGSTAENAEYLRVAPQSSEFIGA

[8] = target: Follistatin-related protein 3 (Homo sapiens) (UniProt O95633); test: FSTL3 binders on small-molecule microarrays, primary screen, biochemical, small-molecule microarray, 635 nm fluorescence (AID 1105); details: FSTL3 binding, higher = more signal;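 also: score merges emission near 667 nm and signal to noise per printed spot across three slides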
Follistatin-related protein 3 (Homo sapiens), sequence (O95633 whole entry, looked up): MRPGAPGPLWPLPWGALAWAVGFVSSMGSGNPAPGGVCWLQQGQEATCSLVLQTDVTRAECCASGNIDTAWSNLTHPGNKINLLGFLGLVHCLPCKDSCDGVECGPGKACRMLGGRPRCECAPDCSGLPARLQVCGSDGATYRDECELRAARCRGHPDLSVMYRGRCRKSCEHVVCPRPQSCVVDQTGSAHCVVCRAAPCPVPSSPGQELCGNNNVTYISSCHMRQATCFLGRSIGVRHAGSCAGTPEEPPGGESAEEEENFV

[9] = target: Dickkopf-related protein 1 (Homo sapiens) (UniProt O94907); test: DKK1 binders on small-molecule microarrays, primary screen, biochemical, small-molecule microarray, 635 nm fluorescence scan (AID 1106); details: DKK1 binding, higher = more signal;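 also: score merges emission near 667 nm with signal to noise over three replicate slides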
Dickkopf-related protein 1 (Homo sapiens), sequence (O94907 whole entry, looked up): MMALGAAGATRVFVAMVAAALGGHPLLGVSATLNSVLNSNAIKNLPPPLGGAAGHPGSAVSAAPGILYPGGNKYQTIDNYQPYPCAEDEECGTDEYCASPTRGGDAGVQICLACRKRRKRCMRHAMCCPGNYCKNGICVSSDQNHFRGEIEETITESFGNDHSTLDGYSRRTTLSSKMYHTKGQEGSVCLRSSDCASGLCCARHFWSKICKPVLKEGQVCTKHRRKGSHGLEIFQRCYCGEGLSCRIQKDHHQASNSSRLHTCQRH

[10] = tested on: Inhibin beta A chain (activin A); test: INHBA (activin A) binders on microarrays, primary screen, biochemical, small-molecule microarray, 635 nm fluorescence scan (AID 1107); details: small-molecule microarray binding, higher = more signal;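 also: mouse activin A protein probed at 4.33 µg/mL on printed slides; score merges bound-protein fluorescence near 667 nm with spot signal-to-noise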
[11] = tested on: Human papillomavirus type 1a protein E7 (residues 44-93); test: HPV1a E7 fragment binders on microarrays, primary screen, biochemical, small-molecule microarray, residues 44-93, 635 nm fluorescence (AID 1108); details: small-molecule microarray binding, fluorescence 635 nm; higher = more signal;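 also: E7 fragment applied at 1 µg/mL in TBST for 1 h at 4 C; score combines spot fluorescence with its signal to noise ratio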
[12] = modulators of HCV replicon luciferase signal, primary screen, HCV replication inhibitor project, Huh7 cells, luciferase reporter (AID 1109); details: 48 h, higher = more signal;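 also: huh7 hepatoma cells harbouring a luciferase neomycin HCV replicon reporter; luciferase luminescence as measure of HCV replicon replication; test concentration not given here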
[13] = target: Left-right determination factor 2 (Homo sapiens) (UniProt O00292); test: LEFTY2 binders on small-molecule microarrays, primary screen, biochemical, small-molecule microarray, 635 nm fluorescence scan (AID 1110); details: LEFTY2 binding, higher = more signal
Left-right determination factor 2 (Homo sapiens), sequence (O00292 whole entry, looked up): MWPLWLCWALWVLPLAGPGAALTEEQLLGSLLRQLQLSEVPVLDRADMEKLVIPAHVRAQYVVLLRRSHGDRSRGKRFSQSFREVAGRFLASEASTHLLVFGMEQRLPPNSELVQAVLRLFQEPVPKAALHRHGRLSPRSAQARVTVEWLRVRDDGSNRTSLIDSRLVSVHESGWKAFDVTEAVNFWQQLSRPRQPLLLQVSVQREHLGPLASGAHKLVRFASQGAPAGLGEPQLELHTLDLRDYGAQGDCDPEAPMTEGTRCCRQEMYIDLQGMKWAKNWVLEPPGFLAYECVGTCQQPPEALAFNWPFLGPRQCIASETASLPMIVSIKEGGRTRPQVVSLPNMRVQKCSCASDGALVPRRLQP

[14] = target: Calmodulin-1 (Homo sapiens) (UniProt P0DP23); test: CALM1 binders on microarrays, EGTA buffer, profiling panel, biochemical, small-molecule microarray, Cy5-labelled CALM1 (AID 1111); details: Cy5-CALM1 binding fluorescence, higher = more signal;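 also: labelled calmodulin applied in Tris saline Tween buffer holding calcium plus EGTA and DTT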
[15] = target: Calmodulin-1 (Homo sapiens) (UniProt P0DP23); test: calcium-bound CALM1 binders on microarrays, profiling panel, artefact control for SMM control-protein annotation, biochemical, small-molecule microarray, Cy5-labelled CALM1, plus calcium (AID 1112); details: Cy5-CALM1 binding fluorescence, higher = more signal;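 also: score merges spot fluorescence with signal to noise from triplicate slides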
[16] = small-molecule microarray binders of probe aWnt5a, primary screen, biochemical, biotinylated probe, 635/667 nm fluorescence (AID 1113); details: higher = more signal;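 also: score merges 667 nm fluorescence intensity with signal-to-noise per printed feature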
[17] = small-molecule microarray binders of probe aShh, primary screen, biochemical, biotinylated probe, 635/667 nm fluorescence (AID 1114); details: higher = more signal;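 also: probe is biotin-labelled aShh protein from a stem cell growth factor screen; measures binding of labelled protein to compounds printed on the slide; score merges feature fluorescence at 667 nm with signal-to-noise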
[18] = small-molecule microarray binders of probe aNog, primary screen, biochemical, biotinylated probe, 635/667 nm fluorescence (AID 1115); details: higher = more signal;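 also: probe is biotinylated aNog protein used at 0.15 µg/mL for 1 h at 4 C; z-score combines 667 nm fluorescence of each spot with its signal to noise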
[19] = target: Torsin-1A-interacting protein 1 (Homo sapiens) (UniProt Q5JTV8); test: LAP1 binders from COS7 cell lysate, primary screen, small-molecule microarray, 635/667 nm fluorescence (AID 1116); details: COS7-hLAP1 lysate binding, 635 nm fluorescence, higher = more signal
Torsin-1A-interacting protein 1 (Homo sapiens), sequence (Q5JTV8 whole entry, looked up): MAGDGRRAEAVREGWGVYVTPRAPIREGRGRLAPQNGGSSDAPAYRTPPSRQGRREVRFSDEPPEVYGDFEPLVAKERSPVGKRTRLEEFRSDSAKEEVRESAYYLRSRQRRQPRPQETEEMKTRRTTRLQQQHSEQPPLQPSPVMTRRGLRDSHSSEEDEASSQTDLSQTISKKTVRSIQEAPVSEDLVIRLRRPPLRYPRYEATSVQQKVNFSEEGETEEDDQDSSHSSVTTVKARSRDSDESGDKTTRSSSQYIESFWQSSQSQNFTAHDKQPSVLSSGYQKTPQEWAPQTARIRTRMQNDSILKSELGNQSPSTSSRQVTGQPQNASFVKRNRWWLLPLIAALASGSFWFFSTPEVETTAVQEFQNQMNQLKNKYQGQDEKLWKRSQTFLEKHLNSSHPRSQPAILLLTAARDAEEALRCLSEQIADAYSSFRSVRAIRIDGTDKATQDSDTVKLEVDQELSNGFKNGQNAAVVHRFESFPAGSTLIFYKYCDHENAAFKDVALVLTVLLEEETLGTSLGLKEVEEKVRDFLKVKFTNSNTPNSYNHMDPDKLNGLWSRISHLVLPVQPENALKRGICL

[20] = target: Alpha-bungarotoxin (Bungarus multicinctus) (UniProt P60615); test: alpha-bungarotoxin binders on microarray, profiling panel, artefact control for SMM control protein annotation, biochemical, small-molecule microarray, Alexa647 label, 635/667 nm fluorescence (AID 1117); details: alpha-BTX-A647 binding fluorescence, higher = more signal
Alpha-bungarotoxin (Bungarus multicinctus), sequence (P60615 whole entry, looked up): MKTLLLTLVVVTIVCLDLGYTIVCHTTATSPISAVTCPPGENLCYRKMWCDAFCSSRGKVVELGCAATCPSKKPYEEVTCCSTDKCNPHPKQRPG

Structure (SMILES) | composite z-score [1] | composite z-score [2] | composite z-score [3] | z-score [4] | composite z-score [5] | composite z-score [6] | composite z-score [7] | composite z-score [8] | composite z-score [9] | composite z-score [10] | composite z-score [11] | z-score [12] | composite z-score [13] | composite z-score [14] | composite z-score [15] | composite z-score [16] | composite z-score [17] | composite z-score [18] | composite z-score [19] | composite z-score [20]
CC(C)=NO[C@@H](C)c1cn([C@H](CO)Cc2ccccc2)nn1 | 0.8 | 0.0454 | -0.832 | -0.937 (inactive) | 0.393 | 0.523 | 0.303 | 0.345 | 0.27 | 0.111 | 0.833 | 1.13 | 0.802 | -0.03 | -0.408 | 0.0044 | -0.0794 | -0.35 | 0.541 | 0.392
CC(=O)OC[C@H]1O[C@H](CCON=C(C)CCN2CCCc3nc(C)c(C)cc32)C=C[C@@H]1OC(C)=O | 0.773 | -0.108 | -0.408 | 1.06 (inactive) | 0.932 | 1.24 | 0.986 | 1.16 | 0.735 | 0.965 | 1.33 | -0.186 | 0.686 | -0.191 | -0.947 | -0.0229 | -0.138 | 0.189 | 0.489 | 0.133
CCOC(=O)[C@H](CC(C)C)NC(=O)CCC1CC(OC(=O)NCc2ccc3c(c2)OCO3)CC2(CCCC(COC(=O)NCc3ccccc3)O2)O1 (stereo not given in full) | 0.58 | -0.197 | -0.495 | -0.403 (inactive) | 0.713 | 0.486 | 0.316 | 0.675 | 0.425 | -0.0973 | 1.37 | -0.0695 | 0.355 | 0.562 | -0.158 | 0.0799 | -0.153 | -0.074 | 0.137 | 0.461
C#CCCCON=C1C[C@@H](O)[C@@H](O)[C@@H]2[C@@H]3C(=O)N([C@@H](C)c4ccccc4)C(=O)[C@@H]3CC[C@@H]12 | 0.563 | -0.292 | 0.0951 | -0.0154 (inactive) | -0.723 | -0.521 | 0.377 | -0.447 | -0.67 | 0.718 | -0.31 | 1.14 | 0.201 | -0.172 | -0.274 | -0.166 | -0.0553 | 0.167 | -0.512 | 0.46
COC(=O)[C@H](C)NC(=O)CCC1CC(OC(=O)NCc2ccc3c(c2)OCO3)CC2(CCCC(COC(=O)NCc3ccccc3)O2)O1 (stereo not given in full) | 0.343 | -0.172 | -0.612 | -0.66 (inactive) | 0.894 | 0.821 | 0.293 | 0.832 | 0.893 | -0.0611 | 1.25 | 0.188 | 0.508 | 0.202 | -0.558 | -0.001 | -0.0709 | -0.258 | 0.179 | 0.159
CC(=O)OC[C@H]1O[C@H](CC=NOC(C)CN2CCCc3nc(C)c(C)cc32)C=C[C@@H]1OC(C)=O (stereo not given in full) | 0.104 | -0.104 | -0.457 | 0.184 (inactive) | 0.708 | 0.961 | 0.383 | 0.834 | 0.578 | 0.8 | 0.838 | -0.475 | 0.833 | -0.651 | -1.2 | 0.027 | 0.261 | 0.134 | 1 | -0.0213
CC(CCN1CCCc2nc(C)c(C)cc21)=NO[C@@H](C)c1cn([C@H](CO)Cc2ccccc2)nn1 | 0.531 | -0.264 | -0.388 | 0.867 (inactive) | 0.817 | 0.471 | 0.666 | 0.698 | 0.928 | 1.19 | 0.425 | -0.0976 | 0.67 | -0.168 | -0.671 | -0.0199 | 0.0952 | 0.139 | 0.527 | 0.117
COc1ccc(-c2cnnc(CCCn3ccnc3-c3ccccc3)n2)cc1 | 0.442 | 0.0096 | -0.592 | -1.04 (inactive) | 0.7 | 0.7 | 0.929 | 1.37 | 1.02 | 0.327 | 0.412 | -2.57 | 0.774 | 0.212 | -0.686 | -0.103 | -0.0769 | -0.395 | 0.917 | 0.587
C[C@H]1CC[C@H]2C(=O)O[C@H](CO)CN2[C@@H]1c1ccc(Br)cc1 | -0.233 | -0.198 | -0.372 | -0.202 (inactive) | -0.111 | -0.348 | 0.0844 | -0.378 | -0.106 | 0.829 | 0.33 | -0.0002 | 0.217 | -0.25 | -0.445 | -0.213 | -0.276 | -0.234 | -0.138 | 0.126
CC(CCN1CCCCc2nc(C)c(C)cc21)=NO[C@H](C)c1cn([C@@H]2COC[C@H]2O)nn1 | 0.742 | -0.404 | -0.961 | 1.09 (inactive) | 1.23 | 1.16 | 1.61 | 1.43 | 2.15 | 1.21 | 0.421 | -0.219 | 1.35 | -0.197 | -0.835 | -0.222 | -0.112 | -0.158 | 0.337 | 1.3
COc1ccc(COC(=O)NN=C2C[C@@H](O)[C@@H](O)[C@@H]3[C@@H]4C(=O)N(c5cccc(Oc6ccccc6)c5)C(=O)[C@@H]4CC[C@H]23)cc1 | 0.328 | 0.543 | 1.2 | -1.27 (inactive) | -0.0908 | -0.944 | -0.479 | -0.226 | -0.767 | 0.212 | -0.0321 | -1.46 | -0.35 | 0.0317 | 0.176 | -0.215 | -0.2 | -0.336 | 0.215 | 0.971
